Laboratory results: PubChem BioAssay (NCATS)
Values joined by “and” are separate entries in the source; they are usually repeats but may differ in a detail not shown here. Equal entries are not always repeated. Inconclusive results are not listed. Where a call stands in place of a potency, no number is given. More than one record can exist for a structure, and the calls need not agree. Unmarked numbers belong to inactive results. Active and inactive are the calls of the source. The call rests on the fitted dose curve; in most records, active means well fitted curve in the direction sought with a large enough effect; inconclusive means small, poorly fitted or top-dose-only effect, or another doubt; inactive means no such curve, though single readings can be large; an effect the other way counts as inactive or inconclusive.

What was measured:
HEK293 = test: Cytotoxic Profiling of Annotated Libraries Using Quantitative High-Throughput Screening (AID 1296008); settings: Five cell lines viability, CellTiter-Glo ATP luminescence, 48-72 h; max response: stronger effect = lower value; further: nearly all actives have a fitted effect of over 60% in size
Procedure, shortened: (§1)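 Cytotoxicity was measured as CellTiter-Glo ATP luminescence, read after 10 min at room temperature. Compound treatment of the cells lasted 48 or 72 hr at 37 degrees Celsius in a qHTS format.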

HaCat [1] = test: as above; settings: Five cell lines viability, CellTiter-Glo ATP luminescence, 48-72 h; max response: stronger effect = lower value
Procedure, shortened: as §1

KB-3-1 = test: as above; settings: Five cell lines viability, CellTiter-Glo ATP luminescence, 48-72 h; max response: stronger effect = lower value
Procedure, shortened: as §1

NIH3T3 [2] = test: as above; settings: Five cell lines viability, CellTiter-Glo ATP luminescence, 48-72 h; max response: stronger effect = lower value
Procedure, shortened: as §1

HACAT [3] = test: qHTS assay to identify novel small-molecules to repurpose for Merkel cell carcinoma treatment (AID 1296009); settings: MCC and control cell lines, CellTiter-Glo viability, 72 h; series mostly up to 44.8 µM; further: nearly all actives have a fitted effect of over 60% in size
Procedure, shortened: (§2)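 After compound transfer in DMSO, plates were kept 72 hr at 37 degree celsius. Luminescent ATP signal from CellTiter-Glo served as viability measure, normalized against DMSO and no-cell controls.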

MCC-26 = test: as above; settings: MCC and control cell lines, CellTiter-Glo viability, 72 h; series mostly up to 46 µM
Procedure, shortened: as §2

MKL-1 = test: as above; settings: MCC and control cell lines, CellTiter-Glo viability, 72 h; series mostly up to 46 µM
Procedure, shortened: as §2

MKL-2 = test: as above; settings: MCC and control cell lines, CellTiter-Glo viability, 72 h; series mostly up to 46 µM
Procedure, shortened: as §2

NIH3T3 [4] = test: as above; settings: MCC and control cell lines, CellTiter-Glo viability, 72 h; at 44.8 µM (top of the series) unless noted
Procedure, shortened: as §2

WaGa = test: as above; settings: MCC and control cell lines, CellTiter-Glo viability, 72 h; series mostly up to 46 µM
Procedure, shortened: as §2

CAOV3 = test: Primary qHTS to identify gynecologic anti-cancer compounds using libraries of approved drugs and bioactive compounds (AID 1345084); settings: Gynecologic cancer cell panel viability, ATPlite luminescence, 48 h; series mostly up to 57.5 µM; further: nearly all actives have a fitted effect of over 55% in size
Procedure, shortened: (§3)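 Cells, 1,000 per well, plated 16 h, then exposed 48 h at 37 C to compounds. Viability by ATPlite luminescence after 15 min at room temperature.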

CASKI = test: as above; settings: Gynecologic cancer cell panel viability, ATPlite luminescence, 48 h; series mostly up to 57.5 µM
Procedure, shortened: as §3

Es-2 = test: as above; settings: Gynecologic cancer cell panel viability, ATPlite luminescence, 48 h; series mostly up to 57.5 µM
Procedure, shortened: as §3

Hek293T [5] = test: as above; settings: Gynecologic cancer cell panel viability, ATPlite luminescence, 48 h, control line for the selectivity index; series mostly up to 57.5 µM
Procedure, shortened: as §3

MCC-13 = test: qHTS assay to identify novel small-molecules to repurpose for Merkel cell carcinoma treatment (AID 1296009); settings: MCC and control cell lines, CellTiter-Glo viability, 72 h; series mostly up to 46 µM; further: nearly all actives have a fitted effect of over 60% in size
Procedure, shortened: as §2

C33A = test: Primary qHTS to identify gynecologic anti-cancer compounds using libraries of approved drugs and bioactive compounds (AID 1345084); settings: Gynecologic cancer cell panel viability, ATPlite luminescence, 48 h; series mostly up to 57.5 µM; further: nearly all actives have a fitted effect of over 55% in size
Procedure, shortened: as §3

HeLa = test: as above; settings: Gynecologic cancer cell panel viability, ATPlite luminescence, 48 h; series mostly up to 57.5 µM
Procedure, shortened: as §3

JEG-3 = test: as above; settings: Gynecologic cancer cell panel viability, ATPlite luminescence, 48 h; series mostly up to 57.5 µM
Procedure, shortened: as §3

UISO = test: qHTS assay to identify novel small-molecules to repurpose for Merkel cell carcinoma treatment (AID 1296009); settings: MCC and control cell lines, CellTiter-Glo viability, 72 h; series mostly up to 46 µM; further: nearly all actives have a fitted effect of over 60% in size
Procedure, shortened: as §2

HEK293T [6] = test: as above; settings: MCC and control cell lines, CellTiter-Glo viability, 72 h; at 44.8 µM (top of the series) unless noted
Procedure, shortened: as §2
Potency means the concentration at half of the fitted maximal effect.

## Cc1cnc(-c2cnc(NCCNc3ccc(C#N)cn3)nc2-c2ccc(Cl)cc2Cl)[nH]1
HEK293
  max response: -23.2% and -27.2%
HaCat [1]
  outcome: inactive
KB-3-1
  max response: -14.7% and -1.89%
NIH3T3 [2]
  outcome: inactive
HACAT [3]
  Potency: inactive
MCC-26
  Potency: inactive
MKL-1
  Potency: inactive
MKL-2
  Potency: inactive
NIH3T3 [4]
  outcome: inactive
WaGa
  Potency: inactive
CAOV3
  Potency: inactive
CASKI
  Potency: inactive
Es-2
  Potency: inactive
Hek293T [5]
  Potency: inactive

## C=CC(=O)Nc1cccc(Oc2nc(Nc3ccc(N4CCN(C)CC4)cc3OC)ncc2Cl)c1
HEK293
  max response: -27.8%
HaCat [1]
  Potency: 2.09 µM (active) and 4.11 µM (active)
KB-3-1
  max response: -0.948%
NIH3T3 [2]
  Potency: 18.4 µM (active)
  max response: -7.7%
MCC-13
  Potency: 2.96 µM (active)
MKL-1
  Potency: 2.64 µM (active)
MKL-2
  Potency: inactive
WaGa
  Potency: 2.96 µM (active)
C33A
  Potency: inactive
CASKI
  Potency: 17.8 µM (active)
Es-2
  Potency: inactive
HeLa
  Potency: inactive
Hek293T [5]
  Potency: inactive
JEG-3
  Potency: inactive

## CC[C@@]1(O)C(=O)OCc2c1cc1n(c2=O)Cc2cc3cc(O)ccc3nc2-1
HEK293
  Potency: 73.1 nM (active) and 148 nM (active)
HaCat [1]
  Potency: 116 nM (active) and 743 nM (active)
KB-3-1
  Potency: 517 nM (active) and 1.05 µM (active)
NIH3T3 [2]
  Potency: 1.46 µM (active) and 662 nM (active)
MCC-13
  Potency: 0.118 µM (active)
MCC-26
  Potency: 0.132 µM (active)
MKL-1
  Potency: 0.0372 µM (active)
MKL-2
  Potency: 0.264 µM (active)
UISO
  Potency: 0.0743 µM (active)
WaGa
  Potency: 0.0187 µM (active)
C33A
  Potency: 0.794 µM (active)
CASKI
  Potency: 0.398 µM (active)
Es-2
  Potency: 0.355 µM (active)
Hek293T [5]
  Potency: 1.26 µM (active)

## CC(C)c1ccc(Cn2ccc3c4c(N)nc(NC5CC5)nc4ccc32)cc1
HEK293
  Potency: 1.18 µM (active)
HaCat [1]
  Potency: 37.2 µM (active)
KB-3-1
  Potency: 1.32 µM (active)
NIH3T3 [2]
  Potency: 4.69 µM (active)
MCC-13
  Potency: 1.05 µM (active)
MCC-26
  Potency: 16.6 µM (active)
MKL-1
  Potency: 14.8 µM (active)
MKL-2
  Potency: 4.18 µM (active)
UISO
  Potency: 14.8 µM (active)
WaGa
  Potency: 9.35 µM (active)

## C=CC(=O)Nc1cccc(Oc2nc(Nc3ccc(N4CCN(C)CC4)cc3)ncc2Cl)c1
HEK293
  Potency: 5.26 µM (active) and 9.2 µM (active)
HaCat [1]
  Potency: 1.18 µM (active) and 2.31 µM (active)
KB-3-1
  Potency: 2.96 µM (active) and 5.8 µM (active)
NIH3T3 [2]
  Potency: 3.72 µM (active) and 6.51 µM (active)
MCC-13
  Potency: 7.43 µM (active)
MCC-26
  Potency: 11.8 µM (active)
MKL-1
  Potency: 3.32 µM (active)
MKL-2
  Potency: 8.33 µM (active)
CAOV3
  Potency: 7.94 µM (active)
CASKI
  Potency: 10 µM (active)
Es-2
  Potency: inactive
HeLa
  Potency: 7.94 µM (active)
JEG-3
  Potency: inactive

## Cc1cn2cc(C(=O)N(C)CCO)cc(N[C@@H]3CCOc4cccc(C)c43)c2n1
HEK293
  max response: -7.53% and -5.18%
HaCat [1]
  outcome: inactive
KB-3-1
  max response: -1.9%
  outcome: inactive
NIH3T3 [2]
  outcome: inactive
HACAT [3]
  Potency: inactive
MCC-13
  Potency: inactive
MKL-1
  Potency: inactive
MKL-2
  Potency: inactive
NIH3T3 [4]
  outcome: inactive
WaGa
  Potency: inactive
C33A
  Potency: inactive
CAOV3
  Potency: inactive
CASKI
  Potency: inactive
Es-2
  Potency: inactive
HeLa
  Potency: inactive
Hek293T [5]
  Potency: inactive
JEG-3
  Potency: inactive

## CC(=O)SC[C@@H](C)C(=O)N1CCC[C@H]1C(=O)N[C@@H](Cc1ccccc1)C(=O)O
HEK293
  outcome: inactive
HaCat [1]
  max response: 1.63%
KB-3-1
  max response: 2.35%
NIH3T3 [2]
  max response: 0.0761%
HEK293T [6]
  outcome: inactive
MCC-13
  Potency: inactive
MCC-26
  Potency: inactive
MKL-1
  Potency: inactive
MKL-2
  Potency: inactive
UISO
  Potency: inactive
WaGa
  Potency: inactive
C33A
  Potency: inactive
CASKI
  Potency: inactive
Es-2
  Potency: inactive
HeLa
  Potency: inactive
Hek293T [5]
  Potency: inactive
JEG-3
  Potency: inactive

## CN1c2cc(O)c(N=NC(N)=O)cc2CC1S(=O)(=O)O (stereo not drawn)
HEK293
  max response: 2.9%
HaCat [1]
  max response: -1.08%
KB-3-1
  outcome: inactive
NIH3T3 [2]
  outcome: inactive
MCC-13
  Potency: inactive
MCC-26
  Potency: inactive
MKL-1
  Potency: inactive
MKL-2
  Potency: inactive
NIH3T3 [4]
  outcome: inactive
UISO
  Potency: inactive
WaGa
  Potency: inactive

## Nc1cc(C(F)(F)F)c(-c2cc(N3CCOCC3)nc(N3CCOCC3)n2)cn1
HEK293
  Potency: 935 nM (active) and 2.31 µM (active)
HaCat [1]
  Potency: 1.18 µM (active) and 1.64 µM (active)
KB-3-1
  Potency: 743 nM (active) and 1.46 µM (active)
NIH3T3 [2]
  Potency: 1.05 µM (active) and 2.59 µM (active)
MCC-13
  Potency: 2.96 µM (active)
MCC-26
  Potency: 2.35 µM (active)
MKL-1
  Potency: 1.66 µM (active)
MKL-2
  Potency: inactive
UISO
  Potency: 1.66 µM (active)
C33A
  Potency: 15.8 µM (active)
CASKI
  Potency: 3.55 µM (active)
Es-2
  Potency: 6.31 µM (active)
HeLa
  Potency: 3.98 µM (active)
Hek293T [5]
  Potency: 3.16 µM (active)
JEG-3
  Potency: 7.94 µM (active)

## O=C(NCCS(=O)(=O)c1ccc(C(F)(F)F)cn1)c1ccc(Cl)cc1
HEK293
  max response: -5.18%
HaCat [1]
  outcome: inactive
KB-3-1
  outcome: inactive
NIH3T3 [2]
  max response: 1.91%
HACAT [3]
  Potency: inactive
MCC-13
  Potency: inactive
MCC-26
  Potency: inactive
MKL-1
  Potency: inactive
MKL-2
  Potency: inactive
UISO
  Potency: inactive
WaGa
  Potency: inactive

## CC(=O)OCCN1C(=O)c2c(C)nc3ccc(S(=O)(=O)N4CCOCC4)cc3c2C1=O
HEK293
  max response: -2.2%
HaCat [1]
  max response: 1.24%
KB-3-1
  outcome: inactive
NIH3T3 [2]
  max response: 2.81%
MCC-13
  Potency: inactive
MCC-26
  Potency: inactive
MKL-1
  Potency: inactive
MKL-2
  Potency: inactive
UISO
  Potency: inactive
WaGa
  Potency: inactive
